Hits are enriched below; roughly 1.6% of the tested compounds scored in any of these assays.
LYPLA1 inh = blocks human lysophospholipase 1, a PME1 counter-screen; actives 0.16% (n = 320,000); O75608; inhibition, % at 5.9 µM; recombinant LYPLA1, FP-Rh probe fluorescence polarization;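 active = inhibition above the mean of all tested compounds plus 3 SD, set per campaign, cut at about 14% in these data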;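 also: inhibitors block serine hydrolase probe labeling of LYPLA1 so polarization falls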
LYPLA2 inh = LYPLA2 (human) inhibition in PME1 counter-screen; O95372; recombinant LYPLA2, FP-Rh probe fluorescence polarization; inhibition, % at 5.9 µM; actives 0.38% (n = 320,000); AID 2177;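 active = inhibition above the screen-wide mean plus 3 SD, limit set per campaign, cut at about 26% in these data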
Fam108B inh = Fam108B inhibition, counter-screen for RBBP9 inhibitors; recombinant Fam108B, FP-Rh probe fluorescence polarization; inhibition, % at 9.51 µM; actives 0.33% (n = 300,000);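 active = inhibition above the screen mean inhibition plus 3 SD, computed separately per campaign, cut at about 18% in these data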;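 also: inhibitors lower polarization as less probe binds the enzyme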
PREPL inh = human PREPL enzyme inhibition; Q4J6C6; recombinant PREPL, fluorescence polarization activity-based probe; actives 0.68% (n = 320,000); inhibition, % at 5.96 µM; AID 2751
PME-1 primary = PME-1 (human) inhibition; recombinant PME-1, FP-Rh probe fluorescence polarization; inhibition, % at 5.9 µM; actives 0.53% (n = 320,000); AID 2130;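 active = inhibition above the campaign mean of all compounds plus 3 SD, cut at about 26% in these data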;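 also: competitive labeling of PME-1 active site by serine hydrolase directed probe; inhibitors block probe labeling so polarization falls and inhibition rises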
Target sequence (Q9Y570 whole entry, looked up): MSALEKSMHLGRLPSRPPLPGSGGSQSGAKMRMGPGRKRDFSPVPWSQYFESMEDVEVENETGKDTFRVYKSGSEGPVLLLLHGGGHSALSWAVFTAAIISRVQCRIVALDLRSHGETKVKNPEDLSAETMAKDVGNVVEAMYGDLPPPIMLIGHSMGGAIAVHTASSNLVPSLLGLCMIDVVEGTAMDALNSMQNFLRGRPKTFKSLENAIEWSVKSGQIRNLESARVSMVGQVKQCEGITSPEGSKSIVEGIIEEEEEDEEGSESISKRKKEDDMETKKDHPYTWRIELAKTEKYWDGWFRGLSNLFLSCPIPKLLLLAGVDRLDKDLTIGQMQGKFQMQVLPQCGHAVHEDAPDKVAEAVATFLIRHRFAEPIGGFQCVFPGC
MEX-5 binding = C. elegans MEX-5 TCR-2 RNA binding activity. AID 1832. activity score (negative = inhibition of binding), % at 10 µM. actives 0.38% (n = 300,000). MEX-5/FITC-TCR2 RNA binding, fluorescence polarization; active compounds read low. Q9XUB2;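 active = inhibition past about -25% in most replicates, and total fluorescence under double the plate's negative control median, limit read from the data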
PREPL confirm = confirmation of human PREPL enzyme inhibitors; recombinant PREPL, fluorescence polarization activity probe; AID 2803; actives 67% (n = 2,000); shares compounds with PREPL inh; inhibition, % at 5.96 µM
A number is an active result; n = inactive; x = not tested or not shown. Rule as the data show it, unless noted: active = inhibition above about 43%; inactive = the rest.

SMILES	LYPLA1 inh	LYPLA2 inh	Fam108B inh	PREPL inh	PME-1 primary	MEX-5 binding	PREPL confirm
O=C(Cn1cc[n+](CC(=O)c2ccc(Cl)cc2Cl)c1)c1ccc(Cl)cc1Cl	n	n	n	46	n	n	n
CCN(CC)CCCNC(=O)c1cn(C)c(=O)c2c1c1ccccc1n2C	n	n	n	n	n	n	x
COc1cccc2[nH]c3c(N4CCN(Cc5ccc6c(c5)OCO6)CC4)ncnc3c12	n	n	n	73	n	n	60
COC(=O)/C(=C\C(=O)c1ccccc1)Nc1ccc(OC)cc1	n	n	n	n	n	n	x
COc1ccc(Cn2c(CCC(=O)O)nc3cccnc32)cc1	n	n	n	n	n	n	x
COC(=O)c1ccc(N2NC(=O)/C(=C/c3ccc(OC)c(OC)c3)C2=O)cc1	n	n	n	n	n	n	x
CCNC(=O)/C(C#N)=C/c1c(N2CCN(c3ccc(OC)cc3)CC2)nc2c(C)cccn2c1=O	n	n	n	55	n	n	49
C#CCOCCOCCOCCNc1nc(N2CCN(C(=O)CCCCCCCCCCNC(=O)[C@H](CO)n3cc(CCCSC)nn3)CC2)nc(N2CCN(C(=O)CCCCCCCCCCNC(=O)[C@H](CCCCN)n3cc(C[C@@H](C)CC)nn3)CC2)n1	n	n	n	n	n	n	x
O=C(C1CCN(S(=O)(=O)c2cccc3nsnc23)CC1)N1CC=C(c2ccccc2)CC1	n	n	n	n	n	n	x
CC1CC[C@@]2(OC1)O[C@H]1CC3[C@@H]4C[C@@H](O)[C@@]5(O)C[C@@H](O)[C@H](O)C[C@]5(C)[C@H]4CC[C@]3(C)[C@H]1[C@@H]2C (stereo partly drawn)	n	n	n	n	n	n	x
O=C1/C(=C\c2ccco2)SC(=S)N1C1CCCCC1	n	n	n	n	n	n	x
Cc1ccc(Nc2nc(-c3c(C)nc4ncccn34)cs2)cc1	n	n	n	51	n	n	45
O=C(CSc1nc2nccnc2c(=O)n1Cc1cccs1)Nc1ccccc1	n	n	n	n	n	n	x
O=[N+]([O-])c1cccc(COc2ncnc3cc([N+](=O)[O-])ccc23)c1	n	n	n	47	n	n	n
O=[N+]([O-])c1cc(/C=N/O)ccc1Oc1cccc(Cl)c1	n	n	n	n	n	n	x
Cc1ccc(Nc2ccc(C(F)(F)F)cc2[N+](=O)[O-])cc1	n	n	n	n	n	n	x
COc1cccc(N2CCN(Cc3nc4ccccc4c(=O)[nH]3)CC2)c1	n	n	n	48	n	n	n
Cc1ccccc1N/C(=C(/C(Cl)=C(Cl)Cl)[N+](=O)[O-])n1nnc2ccccc21	n	n	n	n	n	n	x
COc1ccc(CCC(=O)OCC(=O)Nc2sccc2C(N)=O)cc1OC	x	x	x	48.3	x	x	n
O=C1c2c(O)ccc(O)c2C(=O)c2c(NCCNCCO)ccc(NCCNCCO)c21	n	n	n	101	n	x	98
CN1CCN(c2ccc(NC(=O)c3ccc(C(F)(F)F)cc3)cn2)CC1	n	n	n	n	n	n	x
OCCN1CCN(CCCN2c3ccccc3Sc3ccc(Cl)cc32)CC1	n	n	n	48	n	n	n
COc1cc(/C=C(\C#N)C(=O)c2ccc(O)c(O)c2)cc(I)c1O	n	n	n	56	n	x	n
O=C1CN=C(Nc2ccccc2)N1Cc1cccs1	n	n	n	n	n	n	x
CC1CCCCN1C(=O)CSc1nnc(-c2c[nH]c3ccccc23)o1 (stereo not drawn)	n	n	n	n	n	n	x
SMILES	LYPLA1 inh	LYPLA2 inh	Fam108B inh	PREPL inh	PME-1 primary	MEX-5 binding	PREPL confirm
Cc1ccc(NC(=O)COc2cccc(/C=C3\SC(=S)N(CCC(=O)O)C3=O)c2)cc1Cl	n	n	n	52	32	n	n
COc1ccc(NCc2nnc(SCc3ccc(Cl)cc3)n2-c2ccccc2)cc1	n	n	n	52	n	n	49
O=C(CNc1ccc(Br)cc1)Nc1cccc(S(=O)(=O)N2CCCC2)c1	n	n	x	n	n	x	x
CN(Cc1nc(-c2ccccn2)no1)S(=O)(=O)c1ccccc1	n	n	n	n	n	x	x
Cc1ccc(-c2[nH]c3cc(C(=O)NCCCn4ccnc4)ccc3c(=O)c2O)cc1	n	n	n	55.0	n	n	n
C#CCOCCOCCOCCNc1nc(N2CCN(C(=O)CCCCCCCCCCNC(=O)[C@H](CCCCN)n3cc(CCO)nn3)CC2)nc(N2CCN(C(=O)CCCCCCCCCCNC(=O)[C@H](CCCN=C(N)N)n3cc(C[C@@H](C)CC)nn3)CC2)n1	n	n	n	56.3	n	x	56.7
C[C@H]1CN([C@@H](C)CO)C(=O)Cc2cc(NC(=O)CCN3CCOCC3)ccc2O[C@@H]1CN(C)Cc1ccc(Oc2ccccc2)cc1	x	x	x	53	x	x	54
COc1cccc(-c2ncc3ccccc3c2COC(=O)c2ccc(F)cc2)c1	n	n	x	n	n	x	x
